Source: PubChem
Compounds with a hit are over-represented: about 21% of the library has one in this group of screens.
Cycloheximide cs: affects cycloheximide protein synthesis inhibition readout, counter-screen | 12% of 300,000 active | AID 2314 | cell reporter, cycloheximide protein synthesis inhibition counterscreen | max response, %; in the data active = max response mostly above about 13%, no sharp cut-off; inactive = mostly below about 14%; note: read at 38.3 µM for the half of the compounds with a filed dose; 0% is about no effect
Pf growth 48h: inhibits P. falciparum growth in the first generation, 48 h; 5.9% of 310,000 active; P. falciparum luciferase growth in erythrocytes, 48 h; Potency, µM (titrated, usually from 28.7 µM), for the others: top-dose activity change, negative = inhibition, hits mostly inhibitors; note: potency is the fitted concentration of half-maximal effect; % is set by controls: 0 for no effect and ±100 for the full control effect
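Luciferase-expressing parasites in RBCs, 2% Hct / 0.1% parasitemia final; RPMI 1640 + 0.5% Albumax; 37 C, 5% CO2, one generation; luminescence read-out, lower signal = inhibition.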
Shiga inhibitor: Shiga toxin inhibition; 9.2% of 290,000 active; AID 2315; Vero cells, Shiga toxin protein synthesis inhibition reporter; inhibition, % at 38.7 µM; in the data active = inhibition mostly above about 28%, no sharp cut-off; inactive = mostly below about 43%; note: 0% is about no effect
Pf growth 96h: P. falciparum growth inhibition at 96 hours; Potency, µM (doses to about 28.7 µM), for inactives: at the top dose activity change, negative = inhibition, actives largely listed as inhibitors; AID 504834; 6.9% of 320,000 active; P. falciparum luciferase reporter growth, 96 h; note: potency is the fitted concentration of half-maximal effect; % is set by controls: 0 for no effect and ±100 for the full control effect
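Delayed-death screen, second-generation endpoint: infected erythrocytes, 2% hematocrit, 0.05% parasitemia final; 96 hours at 37 C, 5% CO2; luciferase detection reagent; luminescence decrease equals reduced growth.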
* = called active by the depositor; ? = inconclusive; . = no result shown; [ ] = remark or other dose. Unless noted, calls come from the whole dose curve; as a rule, active = well fitted inhibition curve with a large enough effect; inconclusive = small, poorly fitted or top-dose-only effect, or another doubt; inactive = no such curve, though single readings can be large or run the other way.

SMILES	Cycloheximide cs	Pf growth 48h	Shiga inhibitor	Pf growth 96h
CCC(=O)N(CCC(c1ccc(C)cc1)c1ccco1)Cc1ccco1 (stereo not given)	9.3	2.33µM*	16.4	?
Cc1cc(C)n(C(C)Sc2ccccc2)n1 (stereo not given)	.	?	.	-4.0%
CC(C)(C)Sc1ccc2nc3c(n2c1)CCCC3	14.9*	11.7µM*	35.0	?
Cc1oc(-c2ccccc2Cl)nc1CN1CCCCC1c1cccnc1 (stereo not given)	-2.4	11.7µM*	-4.5	?
CC1(C)CC(C(CCN(Cc2ccccc2)C(=O)c2ccco2)c2ccc(F)cc2)CCO1 (stereo not given)	14.8	11.7µM*	-7.9	1.47µM*
Cc1nc(Sc2ccc(Cl)cc2)c(C#N)c(C)c1[N+](=O)[O-]	6.3	?	-7.7	11.7µM*
N#C/C(C(=O)NCc1ccco1)=C1/SC(Cc2ccc(Cl)cc2)C(=O)N1c1ccccc1 (stereo not given)	18.2*	-20.6%	-25.7	-31.4%
Cc1ccc(S(=O)(=O)NCc2ccccc2)cc1C(=O)NCCc1ccc(S(N)(=O)=O)cc1	.	-28.7%	.	4.5%
COc1ccccc1C1CCN(Cc2cccc(C(=O)N3CCC(O)CC3)c2)CC1	-5.4	-13.6%	-3.5	-29.6%
C#CC[N+](C)(C)CC#Cc1ccc(Cl)cc1	-5.8	1.65µM*	-6.0	?
Cc1c[n+](CC(=O)c2ccccc2)c(C)cn1	6.4	5.3%	12.8	?
CCOC(=O)c1c(C)n(C)c2ccc(O)c(CN3CCN(C)CC3)c12	-6.2	0.6%	33.6	-0.2%[5.75 µM]
COc1ccc(C(=O)Nc2ccc3nc(C)sc3c2)cc1OC	31.0*	129.5%	84.0	-0.1%
CC(C)COc1ccc(/C(O)=C2/C(=O)C(=O)N(CCN(C)C)C2c2ccncc2)cc1 (stereo not given)	-1.0	41.3%	-4.6	24.5%
Cc1nc(N2CCN(c3ccccn3)CC2)c2c(C)c(C(=O)Nc3c(F)cc(F)cc3Br)sc2n1	-2.8	11.7µM*	37.5	28.4%
Cc1cc(C)c(NC(=O)CN(C)C(=O)CNC(=O)c2cccs2)c(C)c1	.	0.6%	.	-21.5%
CC(C)(CNC(=O)c1ccc(S(=O)(=O)Nc2ccc(Cl)cc2)cc1)N1CCOCC1	.	?	.	-7.6%
CC(C)CCN1CCN(Cc2cccn2-c2ccc(Cl)cn2)CC1CCO (stereo not given)	1.5	9.28µM*	-7.9	0.4%
O=C(c1ccc2c(c1)OCO2)C1CCCN(C(=O)NCc2ccccc2)C1 (stereo not given)	6.5	4.5%	7.2	?
CCN(C(=O)c1cc2c(=O)n3ccccc3nc2n1C)C1CCCCC1	37.1*	-2.7%	61.0*	17.1%
COc1ccc(CN(C)c2ccc(S(=O)(=O)N3CCN(C)CC3)cc2[N+](=O)[O-])cc1OC	.	11.7µM*	.	14.7µM*
COc1ccc(CNC(=O)C2CCCN(c3ncnc4c3nc3n4CCCCC3)C2)cc1 (stereo not given)	-4.4	-12.7%	-3.1	?
O=C(Nc1nnc(Cc2ccccc2)s1)C1CCN(C(=O)c2ccco2)CC1	8.0	-9.8%	-1.8	7.7%
COc1cc(NC(=O)CSCc2ccc(Cl)cc2)c(C(=O)O)cc1OC	-1.0	2.0%	-8.0	-29.7%
Cc1ccc(CNC(=O)c2cc3c(=O)n(C)c4ccccc4c3n2C)o1	-7.0	.	-12.9	9.28µM*
SMILES	Cycloheximide cs	Pf growth 48h	Shiga inhibitor	Pf growth 96h
O=C(COC(=O)c1cnccn1)NCCc1ccc(Cl)cc1	.	24.6%	.	20.4%
C=C(C)CNC(=S)NNC(=O)CCn1c2cc(Cl)ccc2c2ccc(Cl)cc21	-1.8	7.38µM*	-9.4	82.1%
CN1CCN(CC(=O)Nc2ccc([N+](=O)[O-])cc2Br)CC1	-5.9	19.8%	-0.4	1.3%
Cn1c(SCc2ccc(Br)cc2)nnc1-c1cccs1	12.8	?	51.8	?
COc1ccccc1CC1CC(=O)N(c2ccccc2)C1=O (stereo not given)	-3.2	-2.4%	-6.3	9.28µM*
Cc1cc(C)n(-c2nc(Nc3ccccc3C)nc(-n3nc(C)cc3C)n2)n1	0.2	2.33µM*	-10.7	1.04µM*
O=C(NCC1CCN(Cc2ccc(F)cc2)CC1)C1CCCN(c2ncnc3c2nc2n3CCCCC2)C1 (stereo not given)	-1.1	?	-6.6	9.28µM*
Cc1cc(=O)[nH]c(Nc2ccc(N(C)C)cc2)n1	0.6	23.3%	-1.3	-48.6%
COc1ccc(C)cc1NC(=O)c1ccccc1N(C)S(=O)(=O)c1ccccc1	-2.2	-20.0%	-7.7	6.2%
O=C(Nc1ccc(Cl)cc1)N(C1=NCCC1)c1ccc(OC(F)F)cc1	40.9*	42.8%	74.5*	42.2%
CC1(C)CC(N(Cc2ccc(F)cc2)C(=O)c2ccc(F)cc2)CCO1 (stereo not given)	-3.8	7.5%	-3.7	-3.4%
CCCn1c(-c2cc(OC)c(OC)c(OC)c2)nc2c1c(=O)[nH]c(=O)n2Cc1ccccc1	-5.4	9.28µM*	-9.5	?
CCOC(=O)N1CCC(NC(=O)c2ccc3c(c2)sc2nc(-c4ccccc4)cn23)CC1	38.9*	1.31µM*	69.0*	-19.7%
Cc1ccc(Sc2nc(C)c([N+](=O)[O-])c(C)c2C#N)cc1	-2.3	?	-15.2	?
CC1(C(=O)OCC(=O)NCCNC(=O)COC(=O)C2(C)CC2(Cl)Cl)CC1(Cl)Cl (stereo not given)	0.9	68.4%	-11.3	?
Cc1nc(Sc2ccc(Br)cc2)c(C#N)c(C)c1[N+](=O)[O-]	-2.6	?	-13.5	9.28µM*
O=C(COc1ccccc1Cl)Nc1ccccc1C(=O)N1CCCCC1	43.4*	44.4%	84.7*	2.5%
COC(=O)c1ccc(/C=C/C(=O)c2ccc(OC)cc2)cc1	25.5*	10.5%	53.9	-19.8%
CC1CCCN(CCCOc2ccc(Cl)cc2Br)C1 (stereo not given)	36.5*	?	102.7*	3.3%
CCOC(=O)c1nnn(-c2nonc2N)c1-c1ccc(F)cc1	5.8	11.7µM*	13.7	2.6%
COc1ccc(C2CC(c3ccccc3)=NN2C(=O)CSc2ncn[nH]2)cc1 (stereo not given)	17.1*	?	35.6	?
Cc1cccc(NC(=O)CNC(=O)c2cccc(-n3cccc3)c2)c1C	.	5.1%	.	26.4%
Cc1ccc(C(=O)N2CCN(c3ccc(NC(=S)NC(=O)c4cccs4)cc3)CC2)cc1	-2.2	?	12.7	-14.7%
CC(C)(C)c1cc(CCC(=O)NNC(=S)NC(=O)c2ccccc2)cc(C(C)(C)C)c1O	-1.0	13.1µM*	6.6	?
COc1ccc2[nH]c(C(=O)Nc3cccc(C)n3)cc2c1	28.6*	-11.4%	46.8*	473.2%
COc1ccc(C2/C=C\[C@H](O[Si](C)(C)C(C)(C)C)[C@H](C(C)C)CC(=O)N2Cc2ccccc2)cc1 (stereo not given in full)	2.6	.	5.6	.
COc1ccc(/C=C2\SC(=S)N(CCC(=O)Nc3cccc(O)c3)C2=O)cc1	39.1*	37.7%	62.2*	-9.3%
COc1ccc(Br)cc1C(=O)Nc1cccc(C)c1	-5.8	.	-6.1	?
O=C(/C=N/NC(=O)c1ccccc1Br)c1ccccc1	46.2*	22.9%	80.9*	30.8%
